# Only some compounds are listed: those with a hit (about 19% of all), similar ones and a draw of the others.
# TDP1 cell noCPT: qHTS for Inhibitors of human tyrosyl-DNA phosphodiesterase 1 (TDP1): qHTS in cells in absence of CPT; DT40 Tdp1-/- hTDP1 cells, no CPT, ATP luminescence, 48 h; Potency, µM (top dose mostly 46.2 µM), for the others: at the highest dose activity change, negative = growth inhibition, usual class: inhibitors; 420,000 tested, 15% active; further: potency means the concentration at half of the fitted maximal effect; nearly all actives have a fitted effect of over 55% in size
#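 Seeded 400 DT40-hTDP1 cells/well (vehicle DMSO, no 20 nM CPT); pinned compounds; ≥48 hr at 37 °C; CellTiter-Glo luminescence as viability measure.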
# IL1B secr inh: inflammasome signaling inhibition, IL-1 beta readout | THP-1 LPS/ATP IL-1B secretion, AlphaLISA, 16 h; hits give low values | activity change, % at 57.5 µM | 360,000 tested, 4.7% active | AID 743279; in the data active means activity change below about -50%; inconclusive means mostly about -30% to -49%
#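 THP-1 cells pretreated 1 hr with compounds (up to 57.5 uM final), then stimulated with LPS (250 ng/mL final) plus ATP (1.25 mM final); secreted IL-1B measured by AlphaLISA after 16 hr, decreased signal indicating inhibition.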
# HT1080-NT tox: kills 2HG-producing HT-1080-NT fibrosarcoma cells; HT-1080-NT fibrosarcoma viability, CellTiter-Glo ATP luminescence, 48 h; Potency, µM (titrated, usually from 46.1 µM), inactives show at the highest dose activity, negative = less viability, usual class: cytotoxic; 360,000 tested, 1.6% active;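 further: NT is the 2HG producing partner of a matched IDH1 knockdown line; potency means the concentration at half of the fitted maximal effect; 0% = DMSO-treated cells and -100% = media-only wells without cells; nearly all actives have a fitted effect of over 55% in size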
#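 Viability of the 2HG-overproducing fibrosarcoma line after 48 hours of compound exposure at 37 degrees C was determined by luminescence with CellTiter-Glo, and concentration-effect curves were then fitted and categorized.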
# TDP1 cell CPT: growth inhibition of DT40 Tdp1-/-;hTDP1 cells with camptothecin (screen for TDP1 inhibitors); Potency, µM (series often up to 46.2 µM), without a hit: at the highest dose activity change, negative = growth inhibition, usual class: inhibitors; 420,000 tested, 12% active; chicken DT40 Tdp1-/-;hTDP1 cells + 20 nM CPT, ATP luminescence, 48 h; further: potency means the concentration at half of the fitted maximal effect; nearly all actives have a fitted effect of over 55% in size
#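 Chicken DT40 Tdp1-/- cells stably complemented with human TDP1 were seeded at 400 cells/well in medium containing 20 nM camptothecin, exposed to pin-transferred compounds, and grown at 37 °C for at least 48 hr. Viability was read as ATP luminescence.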
# ELG1 DNA repair: inhibitors of ELG1-dependent DNA repair in HEK293T cells. AID 504467. HEK293T ELG1-luciferase reporter, luminescence, 16 h; DNA damage induced by 5-fluorouridine. 330,000 tested, 2.3% active. Potency, µM (top dose mostly 46.1 µM), inactives show top-dose activity change, negative = inhibition, most hits filed as inhibitors; further: potency means the concentration at half of the fitted maximal effect; nearly all actives have a fitted effect of over 55% in size
#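 5-Fluorouridine DNA damage + compound/DMSO, 2,000 cells/well, 16 h, 37 °C/5% CO2. ONE-Glo, 30 min RT, luminescence. Readout = decrease in reporter signal.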
# HT1080 IDH1KD tx: toxicity to HT-1080 IDH1 knockdown cells (counter line). HT-1080 IDH1 knockdown viability, ATP luminescence, 48 h. Potency, µM (titrated, usually from 46.1 µM), inactives show at the highest dose activity, negative = toxicity, actives largely listed as cytotoxic. 360,000 tested, 2% active. AID 686971;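 further: potency means the concentration at half of the fitted maximal effect; 0% = DMSO wells and -100% = cell-free medium wells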
#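 Knockdown cells (IDH1KD HT-1080) received compounds 2 h after plating at 750 cells/well and were kept 48 h at 37 °C in 5% FBS RPMI. A CellTiter-Glo luminescence read gave % activity for curve fitting.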
# Active calls of the source: *; ? = inconclusive; nt = not tested or not shown; [ ] = another dose, or the depositor's remark. Unless noted, the call rests on the fitted dose curve; in most records, active means well fitted curve in the direction sought with a large enough effect; inconclusive means small, poorly fitted or top-dose-only effect, or another doubt; inactive means no such curve, though single readings can be large; an effect the other way counts as inactive or inconclusive. Unless noted, on the % scale 0 is the no-effect control and ±100 the full control effect.
SMILES,TDP1 cell noCPT,IL1B secr inh,HT1080-NT tox,TDP1 cell CPT,ELG1 DNA repair,HT1080 IDH1KD tx
O=C(C[C@H]1C/C=C\CC[C@@H](Cc2ccc(F)cc2)C(=O)OC[C@H]2CCCN2C1=O)N[C@@H](CO)Cc1ccccc1,14.6µM*,-20.2,-28.1%,?,-21.3%,-0.8%
CCOc1ccc(NC(=O)Cn2c(=O)n(CCCC(=O)NC3CCN(Cc4ccccc4)CC3)c(=O)c3ccccc32)cc1,?,11.1,0.7%,?,1.4%,-3.2%
Clc1ccc(SCCCCn2ccnc2)cc1,?,-2.1,-20.4%,?,4.2%,-1.4%
CC1CCCN(S(=O)(=O)c2ccc(C(=O)Nc3ccccc3-c3nc4ccccc4[nH]3)cc2)C1 (stereo not given),10.3µM*,19.8,10.4%,18.4µM*,?,8.6%
O=C(c1ccccc1Sc1ccc([N+](=O)[O-])cc1Cl)N1CCOCC1,?,-72.0*,-2.6%,?,-3.5%,-10.6%
COCCn1c(C2CCCCC2)nc2sc3ccccc3c(=O)c2c1=O,23.1µM*,-12.9,?,?,-5.5%,3.0%
COc1ccc(NC(=O)c2ccco2)cc1NC(=O)c1ccccc1F,-15.4%,-2.0,0.1%,-7.4%,17.3%,-2.6%
COc1cc(C(=O)Nc2ccc(NC(=O)c3cccc(Cl)c3)nc2)cc(OC)c1OC,8.2µM*,-3.9,-6.4%,25.9µM*,?,?
CC(=O)N(c1cccc(Br)c1)c1nc(C)cc(C)c1C#N,-11.6%,nt,3.4%,8.6%,?,-0.8%
O=C(CNC(=O)c1ccc(Br)o1)NCC1CCCCC1,-1.4%,12.3,-0.7%,6.9%,-0.1%,10.3%
COc1ccc(N2CCN(C(=O)CCCCn3c(=O)[nH]c4ccsc4c3=O)CC2)cc1,25.9µM*,15.2,14.5%,?,-12.5%,-11.2%
COc1ccccc1N1CCN(C(CNS(=O)(=O)c2ccccc2)c2cccnc2)CC1 (stereo not given),18.4µM*,13.9,-1.7%,23.1µM*,-16.2%,-5.4%
CC(C)(Oc1ccc(Cl)cc1)C(=O)O/N=C(\N)c1ccncc1,?,9.2,-10.2%,?,14.2%,-1.1%
COc1ccc(CC(=O)Nc2ccc(-c3cn4ccc(C)cc4n3)cc2)cc1,5.17µM*,-7.2,14.6µM*,5.8µM*,?,?
COC(=O)/C=C1\OC(C2CC2)c2ccccc21 (stereo not given),16.4µM*,17.1,6.6%,8.2µM*,nt,9.3%
O=c1ccncn1C1OC(CO)C(O)C1O (stereo not given),9.8%,13.5,1.3%,-4.2%,nt,5.2%
CCCS(=O)(=O)N1CCCC(C(=O)N2CCC(Cc3ccccc3)CC2)C1 (stereo not given),14.6µM*,-20.9,5.0%,?,-19.2%,0.3%
COc1ccc(OC)c(-c2csc(N(Cc3ccco3)C(=O)c3ccco3)n2)c1,20.6µM*,5.3,-3.6%,?,18.3µM*,?
CCn1cc(C2=NC(C)CO2)c2ccccc21 (stereo not given),-27.1%,-2.9,11.2µM*,?,?,10µM*
O=C(COc1ccc(/C=N/NS(=O)(=O)c2ccccc2)cc1)Nc1cccc(Cl)c1,20.6µM*,-11.0,?,?,-13.1%,?
O=C(CCCC(=O)c1ccccc1)Nc1ccc(F)cc1,-13.2%,-25.6,-0.9%,-9.3%,0.0%,-3.4%
O=C(NCc1ccco1)C1CCN(c2nc3ccccc3n2Cc2ccccc2F)CC1,?,?,11.3%,16.4µM*,?,-8.5%
Cc1ccccc1Cn1cc(S(=O)(=O)CC(=O)Nc2nccs2)c2ccccc21,?,-63.8*,?,?,?,-22.3%
Cc1ccc(S(=O)(=O)N(Cc2ccccc2)c2ccccc2C(=O)Nc2ccccc2C(=O)NCc2ccco2)cc1,?,-9.4,0.0%,23.1µM*,-14.9%,-5.4%
CCOC(=O)N1CCN(C(=O)CS(=O)(=O)c2cn(Cc3ccccc3C)c3ccccc23)CC1,?,16.1,-0.3%,-3.3%,9.2µM*,-0.8%
SMILES,TDP1 cell noCPT,IL1B secr inh,HT1080-NT tox,TDP1 cell CPT,ELG1 DNA repair,HT1080 IDH1KD tx
NC(N)=N/N=C(\N=Nc1ccccc1)c1ccc(Cl)cc1,13µM*,-113.5*,?,13µM*,nt,-8.9%
CCCCN1CCc2nc(N3CCN(C)CC3)ncc2C1,?,nt,nt,-19.4%,nt,nt
OC(Cc1ccc2ccccc2n1)c1ccccc1 (stereo not given),?,nt,nt,-0.3%,nt,nt
Cc1ccc(C(=O)N2CC(C)CC(C)C2)cc1NC1=NC2CS(=O)(=O)CC2S1 (stereo not given),-2.6%,-27.2,-2.7%,-3.2%,8.5%,3.6%
Cc1cccc(NC(=O)CSc2nc3sc(C)cc3c(=O)n2C)c1,23.1µM*,-2.1,-9.3%,?,nt,-5.3%
COc1cccc(NC(=O)C2(C)CCN2CCc2ccccc2)c1 (stereo not given),?,16.6,8.0%,23.1µM*,nt,-4.4%
NC(CCc1ccccc1)c1csc(Nc2ccc(C(=O)NCCCO)cn2)n1 (stereo not given),-22.5%,-19.9,?,-29.5%,nt,-0.6%
COc1ccc(CSC(=N)N)cc1[N+](=O)[O-],23.1µM*,-59.6*,-5.8%,23.1µM*,?,-6.9%
CCCCN1C[C@H](Cc2ccccc2)[C@@H](CC(=O)NC)C1=O,-16.6%,7.8,2.2%,1.0%,nt,6.5%
CCc1ccc(OCC(=O)N(Cc2ccco2)Cc2ccco2)cc1,20.6µM*,nt,nt,?,nt,nt
CCOC(=O)c1cc(C(=O)c2ccccc2O)cn2c(=O)c3c(C)c(C)sc3nc12,nt,nt,nt,nt,6.9%,nt
Cc1sc2ncnc(N/N=C/c3cccc(O)c3)c2c1C,-22.0%,-19.5,?,2.2%,?,?
C/C(=N\NC(=S)NCc1ccccc1)c1ccc(C(C)(C)C)cc1,23.1µM*,-26.5,-25.9%,18.4µM*,?,?
Cc1ccc(C(C)C)c(OCC(=O)Nn2c(C)nc3ccccc3c2=O)c1,6.51µM*,23.0,-2.9%,-20.7%,?,-4.8%
CN[C@@H]1[C@@H](O)[C@@H](O[C@@H]2[C@@H](O)[C@H](OC3OC(CN)=CCC3N)[C@@H](N)C[C@H]2N)OC[C@]1(C)O (stereo not given in full),-9.6%[21.1 µM],nt,nt,-11.9%[21.1 µM],nt,nt
CCC(=O)N1c2ccccc2NC2=C(C(=O)CC(c3ccco3)C2)C1c1ccco1 (stereo not given),-14.2%,8.8,6.0%,-23.5%,0.7%,6.0%
CC1(C)C(O)=C(c2nc3ccccc3[nH]2)C(=N)N1c1ccccc1,?,-20.2,?,?,1.7%,?
Cc1nc(-c2ccc(S(=O)(=O)NCc3ccc(F)cc3)cc2)co1,-22.1%,nt,nt,-22.8%,nt,nt
CC(=O)Nc1ccc(-c2ccnc3c2CC(C(=O)Nc2ccccc2)O3)cc1 (stereo not given),5.8µM*,-26.0,?,4.61µM*,nt,18.4µM*

# Bioassay records as filed in PubChem BioAssay.
